# SMN2 splice up: enhancers of SMN2 splice variant expression. Potency, µM (doses to about 46.1 µM), without a hit: top-dose activity change, positive = activation, most hits filed as activators. 2.8% of 210,000 active. HEK293 SMN2-luciferase splicing reporter, luminescence, 30-36 h; also: % of control where 0% means no effect; nearly all actives have a fitted effect of over 55% in size
#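 HEK293 cells carry an SMN2 […]–luciferase reporter in which exon 7 inclusion puts luciferase in frame. Cells were plated 10-12 h before compound addition, then incubated 30-36 h at 37C. ONE-Glo luminescence was read; sodium butyrate at 4.5 mM final served as control.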
# Rab9 prom act: Rab9 promoter activation; 2.8% of 320,000 active; Huh7 Rab9 promoter-luciferase reporter, luminescence, 24 h; AID 485297; Potency, µM (highest dose often 9.22 µM), without a hit: at the highest dose activation, negative = inhibition, actives largely listed as activators; also: % of control where 0% means no effect; nearly all actives have a fitted effect of over 60% in size
#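 Using Huh7 cells stably transfected with Rab9 promoter–luciferase, compounds were incubated 24 h at 37 °C, 5% CO2; luciferase luminescence was read 10 min after reagent addition.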
# ELG1 repair inh: blocks ELG1-dependent DNA repair in HEK293T cells; HEK293T ELG1-luciferase reporter, luminescence, 16 h; DNA damage induced by 5-fluorouridine; 2.3% of 330,000 active; AID 504467; Potency, µM (top dose mostly 46.1 µM), inactives show top-dose activity change, negative = inhibition, usual class: inhibitors; also: % is scaled to controls: 0 for no effect and ±100 for the full control effect; nearly all actives have a fitted effect of over 55% in size
#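 Quantitative HTS, concentration-response format. 2,000 cells/well co-treated with 5-fluorouridine and compound, 16 hr in 5% CO2 at 37 °C; ONE-Glo luminescence read after 30 min.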
# NPC1 promoter act: activators of NPC1 promoter. Huh7 NPC1 promoter luciferase reporter, 24 h. Potency, µM (top dose mostly 9.22 µM), for inactives: top-dose activation, hits mostly activators. 2.4% of 320,000 active; also: % of control where 0% means no effect; nearly all actives have a fitted effect of over 60% in size
#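 Huh7 reporter cells (NPC1 promoter driving luciferase) are dosed with compound for 24 h at 37 °C, 5% CO2; luciferase detection reagent is then added and luminescence measured after 10 min at ambient temperature.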
# FLuc modulator: firefly luciferase modulation, counter-screen for miR-21 project; P08659; purified FLuc, Km substrates, luminescence inhibition; Potency, µM (series often up to 57.5 µM), without a hit: at the top dose activity change, negative = inhibition, most hits filed as inhibitors; 6.9% of 360,000 active; AID 588342;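 also: plate controls were vehicle for no effect and reference inhibitor for full effect; nearly all actives have a fitted effect of over 55% in size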
# Target sequence (P08659 whole entry, looked up): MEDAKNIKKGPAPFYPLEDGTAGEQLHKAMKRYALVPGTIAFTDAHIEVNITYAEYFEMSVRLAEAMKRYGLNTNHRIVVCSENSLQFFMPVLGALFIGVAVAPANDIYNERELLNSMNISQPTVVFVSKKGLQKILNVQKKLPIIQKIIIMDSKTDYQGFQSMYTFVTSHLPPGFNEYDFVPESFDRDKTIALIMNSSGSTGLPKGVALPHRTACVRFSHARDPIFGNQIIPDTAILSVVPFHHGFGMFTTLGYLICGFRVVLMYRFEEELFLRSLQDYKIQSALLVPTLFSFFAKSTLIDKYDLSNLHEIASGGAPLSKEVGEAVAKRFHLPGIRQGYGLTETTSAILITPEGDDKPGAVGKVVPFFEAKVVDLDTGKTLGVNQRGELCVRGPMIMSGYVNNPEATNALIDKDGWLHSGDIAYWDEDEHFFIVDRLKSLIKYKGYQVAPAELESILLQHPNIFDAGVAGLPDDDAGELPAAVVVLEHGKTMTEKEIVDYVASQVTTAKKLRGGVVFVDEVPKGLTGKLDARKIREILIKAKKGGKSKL
#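 Purified P. pyralis luciferase (10nM final) with 10uM D-luciferin and 10uM ATP (Km levels) in 50mM Tris acetate pH 7.5, 10mM Mg acetate, 0.01% Tween-20, 0.05% BSA; qHTS 6-point titration, ~60 µM downward; luminescence read.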
# ELG1 genotoxic: inducers of genotoxicity in HEK293T ELG1-luciferase cells; Potency, µM (highest dose often 46 µM), inactives show at the highest dose activity change, positive = activation, hits mostly activators; AID 504466; 1.3% of 330,000 active; HEK293T ELG1-luciferase reporter, luminescence, 16 h; also: % of control where 0% means no effect; nearly all actives have a fitted effect of over 60% in size
#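 Genotoxicity was scored as increased ELG1-luciferase reporter signal, measured by ONE-Glo luminescence (30 min, room temperature). Compound or vehicle exposure of the HEK293T reporter cells lasted 16 hr at 37°C.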
# Numbers without * were called inactive; ? = inconclusive; nt = no result given; [ ] = dose if it differs, or a comment. Shown are actives, neighbours in structure and some others; about 9.2% of the full set was active somewhere. Calls follow the shape of the dose curve; as a rule, active = well fitted curve in the direction sought with a large enough effect; inconclusive = small, poorly fitted or top-dose-only effect, or another doubt; inactive = no such curve, though single readings can be large; an effect the other way counts as inactive or inconclusive. Potency is read from the fitted curve at half-maximal effect.
SMILES,SMN2 splice up,Rab9 prom act,ELG1 repair inh,NPC1 promoter act,FLuc modulator,ELG1 genotoxic
CCOC(=O)NN1C(=O)c2ccccc2NC1c1cccs1 (stereo unspecified),nt,-3.4%,-5.5%,-2.0%,-1.9%,1.0%
COc1ccc(-c2cn3c(C)c(C(=O)NC(C)(C)C)sc3n2)cc1,nt,0.631µM*,?,2µM*,5.36µM*,?
O=C(/C=C/c1cccc([N+](=O)[O-])c1)N1CCN(c2ccccn2)CC1,nt,0.0%,-21.8%,-5.8%,-0.7%,?
CCOc1cc(C2NC(=O)c3c(sc4c3CCN(C)C4)N2)ccc1OC(=O)c1ccc(F)cc1 (stereo unspecified),-11.2%,nt,nt,nt,-2.2%,nt
Cc1cc(Cl)nc(-c2ccccc2)n1,nt,-1.7%,-12.3%,-2.7%,3.9%,1.2%
CCOCCCNC(=O)/C(C#N)=C/c1ccc(-c2ccc(S(=O)(=O)N3CCOCC3)cc2)o1,-21.6%,0.6%,?,-3.1%,0.0%,-11.5%
c1ccc(C2CSc3ccccc3N2)cc1 (stereo unspecified),nt,22.3%,?,?,21.3µM*,?
CC(c1ccccc1)N1C(=O)c2ccc(C(=O)Nc3ccccc3C(=O)O)cc2C1=O (stereo unspecified),nt,3.4%,?,-5.0%,23.9µM*,-12.1%
O=C(COc1ccccc1Cl)Nc1nc2c(s1)CCCC2,nt,nt,nt,nt,21.3µM*,nt
CCOCc1nnc(NC(=O)c2cccs2)s1,14.4%,-1.2%,17.3%,0.1%,-12.8%,0.9%
O=C(N1CCOCCOc2ccccc2OCCOCC1)C(F)(F)F,nt,-0.4%,-5.6%,-7.2%,-1.0%,-1.3%
CO[C@@H](CCOCc1ccccc1)C[C@H]1O[C@H](C(=O)OC(C)C)C=C[C@@H]1C,15.0%,nt,nt,nt,nt,nt
COc1ccc(-c2noc(N(c3nc(-c4ccc(OC)c(OC)c4)no3)c3ccccc3OC)n2)cc1OC,-13.3%,nt,nt,nt,0.2%,nt
O=C(Nc1nnc(-c2cccs2)o1)c1cc(-c2ccccc2)nc2ccccc12,-92.1%,-2.4%,-0.7%,-3.4%,19µM*,-8.2%
COC(=O)c1ccccc1NC(=O)c1ccc2c(c1)OCCO2,?,18.0%,20.6%,2.8%,?,12.7%
Cc1cc(/C=C2/C(=O)N(C)C(=S)N2C)ccc1N1CCCC1,12.6µM*,?,?,?,4.78µM*,?
O=C(CCN1CCN(c2ccccc2)CC1)N/N=C/c1ccccc1OC(F)F,-9.2%,-0.4%,11.6µM*,-7.4%,-0.6%,-3.8%
Cc1[nH]c2ccccc2c1C=NNC(=O)c1cc(-c2cccnc2)nc2ccccc12,nt,nt,16.4µM*,nt,nt,-9.2%
Nc1ccc(-c2nnn(Cc3ccccc3F)n2)cc1,nt,?,?,?,15.1µM*,?
Cc1ccc(NC(=O)CCC(=O)c2cccs2)c(Br)c1,nt,3.55µM*,?,?,?,?
Nc1c(C(=O)Nc2ccccc2Cl)c2ccccn2c1C(=O)c1ccccc1,8.5%,nt,nt,nt,-16.4%,nt
COc1ccc(-c2nnc(SCC(=O)Oc3cc(C)ccc3C)o2)cc1,nt,nt,nt,nt,-0.3%,nt
O=c1c2c3c(sc2nc2n1CCCS2)CCCC3,6.9%,?,?,?,19µM*,26.5%
Oc1cccc(/C=N/Nc2nn3cnnc3c3ccccc23)c1,nt,8.9%,-19.9%,15.0%,8.49µM*,-2.6%
O=C(Nc1cc(C(F)(F)F)ccc1N1CCOCC1)c1ccccc1F,9.3%,-5.8%,-9.5%,-0.8%,2.7%,4.1%
SMILES,SMN2 splice up,Rab9 prom act,ELG1 repair inh,NPC1 promoter act,FLuc modulator,ELG1 genotoxic
O=C(CSc1nc2c(oc3ccccc32)c(=O)n1CC1CCCO1)NCc1ccc(F)cc1 (stereo unspecified),nt,0.2%,6.7%,1.0%,5.5%,2.7%
OCCC1CN(Cc2cc(F)ccc2-n2cccn2)CCN1C1CCCC1 (stereo unspecified),nt,-0.3%,-3.9%,-4.3%,5.0%,-0.1%
Cc1ccc(S(=O)(=O)n2nc(-c3ccco3)nc2SCc2ccccc2)cc1,15.8µM*,21.9%,?,18.2%,23.9µM*,14.6%
COc1ccc(OC)c(S(=O)(=O)N(C)CC(=O)Nc2ccc3c(c2)OCO3)c1,4.8%,0.1%,-14.1%,-1.1%,-12.6%,4.5%
C=CCn1c(N2CCOCC2)nc2c1c(=O)[nH]c(=O)n2C,3.3%,-4.1%,19.1%,-2.4%,0.0%,-12.4%
Cc1nc2sc3c(c2c(=N)n1N)CCCC3,-6.7%,-10.0%,-1.8%,-7.6%,-4.0%,0.0%
COc1cccc(/C=N/n2cnc3cc(C)c(C)cc32)c1OC,nt,20.4%,?,?,12µM*,16.1%
O=C(NCc1cccc(F)c1)c1ccc(CS(=O)c2ccccc2Cl)o1 (stereo unspecified),nt,nt,nt,nt,0.2%,nt
O=C(O)c1ccccc1OCc1ccccc1Br,10.0%,-0.7%,9.2%,-1.4%,-14.1%,-4.3%
COc1cc2c(cc1NC(=O)CSc1nnc(Cc3cccs3)n1C)oc1ccccc12,-29.4%,-3.1%,?,8.8%,?,-2.0%
O=C(Nc1cccc([N+](=O)[O-])c1)c1ccc2nsnc2c1,nt,-1.0%,2.0%,-1.3%,-27.4%,-0.7%
O=c1[nH]c(C2CCN(S(=O)(=O)c3ccccc3C(F)(F)F)CC2)nc2c1nnn2Cc1ccccc1,nt,-2.4%,?,-1.6%,0.9%,-1.3%
Cc1ccccc1Cn1cc(NC(=O)c2cc3nc(-c4ccco4)cc(C(F)(F)F)n3n2)cn1,-4.7%,2.7%,6.51µM*,-4.2%,-2.0%,1.7%
CN(C)C(CNC(=O)c1ccc(C2SCCS2)cc1)c1ccccc1 (stereo unspecified),nt,12.4%,?,21.7%,16.9µM*,16.5%
COC(=O)c1cc(NC(=O)Cc2ccccc2[N+](=O)[O-])cc(C(=O)OC)c1,-9.2%,-10.1%,-22.6%,-2.6%,2.5%,-3.0%
Cc1nc2ccccc2c2oc(C(=O)N3CCC(N4CCCCC4)CC3)cc12,10.8%,-11.8%,-1.1%,-1.1%,-1.3%,6.8%
COC(=O)Nc1ccc(S(=O)(=O)N2CCCc3cccc(O)c32)cc1,nt,-20.5%,18.3µM*,-25.5%,-6.8%,-7.7%
COc1ccccc1C(=O)Nc1ccc2c3c(cccc13)CC2,nt,?,?,?,5.36µM*,12.1%
CC(=O)N1CCN(CCS(=O)(=O)c2ccc(Br)cc2)CC1,nt,-5.1%,21.8%,-0.3%,-0.4%,1.8%
CCOc1ccc(-n2c(SCC(=O)c3ccccc3)nc3c([nH]c4ccccc43)c2=O)cc1,nt,nt,nt,nt,1.3%,nt
O=C(OCC(=O)c1ccc(Cl)s1)c1cnccn1,nt,8.1%,-0.5%,-4.5%,19µM*,2.3%
